PubChem BioAssay AID1159580 (chemical genetic matrix, 2015)
Out of some 5,500 compounds screened, about 2,000 (36%) were called active. Another 18% or so got no clear call; they are omitted. No stated cut-off is given here; in the data, active means normalized growth mostly below about 0.91 (no sharp cut-off); inconclusive means no clear call, values can overlap the other calls; inactive means mostly above about 0.92. This is one part of the list.

Assay: chemical genetic growth profiling, strain panel (AID 1159580);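 further: tested at 20 µM; growth read once vehicle control cultures reached saturation at 30 °C; 1 = growth at the plate median or of vehicle wells; lower values mean less growth of the strain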
Settings: growth OD

Measured: normalized growth

C[C@@H]1CC2C3C[C@H](F)C4=CC(=O)C=C[C@]4(C)[C@@]3(F)[C@@H](O)C[C@]2(C)[C@@]1(O)C(=O)COC(=O)C(C)(C)C (some centres not stated)
inactive: S. cerevisiae deletion strains, locus YJR075W, strain HOC1, active compounds read low 0.997 | S. cerevisiae deletion strains, locus YKL009W, strain mrt4, active compounds read low 0.982 | S. cerevisiae deletion strains, locus YKL068W, active compounds read low 1.01 | S. cerevisiae deletion strains, locus YKL085W, strain MDH1 (second series), active compounds read low 1 | S. cerevisiae deletion strains, locus YKL085W, strain MDH1, active compounds read low 1 | S. cerevisiae deletion strains, locus YKL160W, strain elf1, active compounds read low 0.978 | S. cerevisiae deletion strains, locus YKL190W, strain CNB1, active compounds read low 0.997 | S. cerevisiae deletion strains, locus YKR001C, strain vps1, active compounds read low 0.988 | S. cerevisiae deletion strains, locus YKR026C, strain gcn3, active compounds read low 0.997 | S. cerevisiae deletion strains, locus YKR091W, strain srl3, active compounds read low 0.996 | S. cerevisiae deletion strains, locus YLL001W, strain dnm1, active compounds read low 0.987 | S. cerevisiae deletion strains, locus YLL026W, active compounds read low 0.984 | S. cerevisiae deletion strains, locus YLL041C, strain sdh2, active compounds read low 1.01 | S. cerevisiae deletion strains, locus YLR027C, strain aat2, active compounds read low 0.987 | S. cerevisiae deletion strains, locus YLR039C, strain RIC1, active compounds read low 1.02 | S. cerevisiae deletion strains, locus YLR058C, strain SHM2, active compounds read low 1.01 | S. cerevisiae deletion strains, locus YLR102C, strain apc9, active compounds read low 1.01 | S. cerevisiae deletion strains, locus YLR113W, strain HOG1, active compounds read low 0.969 | S. cerevisiae deletion strains, locus YLR221C, strain rsa3, active compounds read low 0.99 | S. cerevisiae deletion strains, locus YLR258W, strain gsy2, active compounds read low 0.995 | S. cerevisiae deletion strains, locus YLR262C, strain YPT6 (second series), active compounds read low 0.98 | S. cerevisiae deletion strains, locus YLR262C, strain YPT6, active compounds read low 0.977 | S. cerevisiae deletion strains, locus YLR268W, strain sec22, active compounds read low 0.984 | S. cerevisiae deletion strains, locus YLR320W, strain mms22, active compounds read low 0.975 | S. cerevisiae deletion strains, locus YLR330W, strain CHS5, active compounds read low 1.01 | S. cerevisiae deletion strains, locus YLR342W, strain FKS1 (second series), active compounds read low 1.03 | S. cerevisiae deletion strains, locus YLR342W, strain FKS1, active compounds read low 0.978 | S. cerevisiae deletion strains, locus YLR357W, strain rsc2, active compounds read low 0.979 | S. cerevisiae deletion strains, locus YLR370C, strain arc18, active compounds read low 0.987 | S. cerevisiae deletion strains, locus YLR371W, strain rom2, active compounds read low 1.01 | S. cerevisiae deletion strains, locus YLR384C, strain iki3, active compounds read low 0.987 | S. cerevisiae deletion strains, locus YLR418C, strain cdc73, active compounds read low 1.03 | S. cerevisiae deletion strains, locus YML016C, strain PPZ1, active compounds read low 1 | S. cerevisiae deletion strains, locus YML032C, strain rad52, active compounds read low 1 | S. cerevisiae deletion strains, locus YML120C, strain ndi1, active compounds read low 0.999 | S. cerevisiae deletion strains, locus YML124C, strain tub3, active compounds read low 1 | S. cerevisiae deletion strains, locus YMR058W, strain fet3, active compounds read low 1.01 | S. cerevisiae deletion strains, locus YMR078C, strain ctf18, active compounds read low 1.01 | S. cerevisiae deletion strains, locus YMR125W, strain sto1, active compounds read low 1.01 | S. cerevisiae deletion strains, locus YMR129W, active compounds read low 0.988 | S. cerevisiae deletion strains, locus YMR205C, strain PFK2, active compounds read low 0.977 | S. cerevisiae deletion strains, locus YMR223W, strain ubp8, active compounds read low 1.04 | S. cerevisiae deletion strains, locus YMR231W, strain pep5, active compounds read low 0.998 | S. cerevisiae deletion strains, locus YMR263W, strain SAP30, active compounds read low 1.01 | S. cerevisiae deletion strains, locus YMR307W, strain GAS1, active compounds read low 0.95 | S. cerevisiae deletion strains, locus YNL067W, strain RPL9B, active compounds read low 0.998 | S. cerevisiae deletion strains, locus YNL071W, strain lat1, active compounds read low 1 | S. cerevisiae deletion strains, locus YNL183C, strain NPR1, active compounds read low 0.962 | S. cerevisiae deletion strains, locus YNL209W, strain ssb2, active compounds read low 0.996 | S. cerevisiae deletion strains, locus YNL233W, strain BNI4, active compounds read low 1.01 | S. cerevisiae deletion strains, locus YNL248C, strain rpa49, active compounds read low 1.01 | S. cerevisiae deletion strains, locus YNL250W, strain rad50, active compounds read low 1.02 | S. cerevisiae deletion strains, locus YNL271C, strain bni1, active compounds read low 1.01 | S. cerevisiae deletion strains, locus YNL298W, strain CLA4, active compounds read low 0.998 | S. cerevisiae deletion strains, locus YNL307C, strain MCK1, active compounds read low 1.02 | S. cerevisiae deletion strains, locus YNL322C, strain KRE1 (second series), active compounds read low 1 | S. cerevisiae deletion strains, locus YNR049C, strain mso1, active compounds read low 0.998 | S. cerevisiae deletion strains, locus YNR052C, strain pop2, active compounds read low 0.998 | S. cerevisiae deletion strains, locus YOL012C, strain htz1 1.17 | S. cerevisiae deletion strains, locus YOL147C, strain pex11, active compounds read low 1.01 | S. cerevisiae deletion strains, locus YOR001W, strain rrp6, active compounds read low 0.98 | S. cerevisiae deletion strains, locus YOR061W, strain CKA2, active compounds read low 1 | S. cerevisiae deletion strains, locus YOR069W, strain VPS5, active compounds read low 1.01 | S. cerevisiae deletion strains, locus YOR070C, strain gyp1, active compounds read low 0.999 | S. cerevisiae deletion strains, locus YOR080W, strain dia2, active compounds read low 0.979 | S. cerevisiae deletion strains, locus YOR083W, strain WHI5, active compounds read low 0.982 | S. cerevisiae deletion strains, locus YOR106W, strain vam3, active compounds read low 0.987 | S. cerevisiae deletion strains, locus YOR136W, strain idh2, active compounds read low 1.01 | S. cerevisiae deletion strains, locus YOR144C, strain elg1, active compounds read low 1 | S. cerevisiae deletion strains, locus YOR184W, strain ser1, active compounds read low 1.04 | S. cerevisiae deletion strains, locus YOR231W, strain MKK1, active compounds read low 0.976 | S. cerevisiae deletion strains, locus YOR265W, strain rbl2, active compounds read low 0.99 | S. cerevisiae deletion strains, locus YOR270C, strain vph1, active compounds read low 1.01 | S. cerevisiae deletion strains, locus YOR290C, strain snf2, active compounds read low 0.997 | S. cerevisiae deletion strains, locus YOR316C, strain cot1, active compounds read low 1.01 | S. cerevisiae deletion strains, locus YPL051W, strain arl3, active compounds read low 0.978 | S. cerevisiae deletion strains, locus YPL055C, strain LGE1, active compounds read low 0.999 | S. cerevisiae deletion strains, locus YPL078C, strain atp4, active compounds read low 0.974 | S. cerevisiae deletion strains, locus YPL106C, strain sse1, active compounds read low 0.946 | S. cerevisiae deletion strains, locus YPL240C, strain hsp82, active compounds read low 1 | S. cerevisiae deletion strains, locus YPL256C, strain CLN2, active compounds read low 0.992 | S. cerevisiae deletion strains, locus YPR119W, strain clb2, active compounds read low 1.01 | S. cerevisiae deletion strains, locus YPR141C, strain kar3, active compounds read low 1 | S. cerevisiae deletion strains, locus YPR163C, strain tif3, active compounds read low 1 | S. cerevisiae deletion strains, locus YPR167C, strain met16, active compounds read low 1.01 | S. cerevisiae deletion strains, strain wtn01, active compounds read low 1 | S. cerevisiae strains, strain wild type, active compounds read low 0.995
